Records with an inconclusive call do not appear. Where a call stands in place of a potency, no number is given. Activity calls are given as the source filed them. Calls come from the whole dose curve; as a rule, active = well fitted inhibition curve with a large enough effect; inconclusive = small, poorly fitted or top-dose-only effect; inactive = no such curve, though single readings can be large or run the other way.
Biological target: Coelenterazine h 2-monooxygenase (Renilla reniformis) (UniProt P27652)
Sequence (P27652 whole entry, looked up): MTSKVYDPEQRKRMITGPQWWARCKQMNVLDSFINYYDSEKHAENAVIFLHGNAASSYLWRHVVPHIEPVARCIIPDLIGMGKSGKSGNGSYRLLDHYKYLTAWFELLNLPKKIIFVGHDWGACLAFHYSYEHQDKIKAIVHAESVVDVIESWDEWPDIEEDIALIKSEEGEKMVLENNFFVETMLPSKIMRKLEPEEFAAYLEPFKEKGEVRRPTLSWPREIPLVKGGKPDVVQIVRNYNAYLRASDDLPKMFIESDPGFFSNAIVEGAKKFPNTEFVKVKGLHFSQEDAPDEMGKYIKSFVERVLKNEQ
Assay: qHTS Assay for Inhibitors of Sea Pansy Luciferase from the GSK Published Protein Kinase Inhibitor Set
Summary of the method: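 qHTS (roughly 60 uM down to 300 pM) against 1 nM Renilla luciferase, substrate coelenterazine h 5 uM, Tris acetate pH 7.5 buffer with NaCl, Tween-20 and BSA. Luminescence measured after an average 2 min incubation.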
Potency is the fitted concentration of half-maximal effect.

CC(=Nc1ccc(S(N)(=O)=O)cc1)c1c(O)[nH]c2ccccc12
Potency: inactive

CS(=O)(=O)CCNCc1ccc(-c2ccc3ncnc(Nc4ccc(OCc5ccccc5)c(C(F)(F)F)c4)c3c2)o1
Potency: inactive

CC1=C(C(=O)Nc2ccc3[nH]ncc3c2)C(c2ccc(F)cc2)NC(=O)N1 (centres undefined)
Potency: inactive

CC(=O)Nc1cccc(C#Cc2cncnc2Nc2ccc(OCc3cccc(F)c3)c(Cl)c2)c1
Potency: inactive

O=S(=O)(CCNCc1ccc(-c2ccc3ncnc(Nc4ccc(OCc5cccc(F)c5)c(Cl)c4)c3c2)o1)c1ccccc1
Potency: inactive

Fc1ccc(-c2cc(-c3cn[nH]c3-c3ccccn3)ccn2)cc1
Potency: inactive

COc1cc(Nc2ncc(-c3ccccc3)o2)cc(OC)c1OC
Potency: inactive

Cc1cccc(Nc2ncc(-c3ccccc3)o2)c1
Potency: inactive

Cc1ccc2[nH]c(O)c(N=Nc3ccc(S(N)(=O)=O)cc3)c2c1
Potency: inactive

Cc1ccc2c(-c3ccnc(Nc4ccccc4)n3)c(-c3ccc(F)cc3)nn2n1
Potency: inactive

CS(=O)(=O)CCN(CC#N)Cc1ccc(-c2ccc3ncnc(Nc4ccc(OCc5cccc(F)c5)c(Cl)c4)c3c2)o1
Potency: inactive

CN(C)CCOc1ccc(-c2cc(-c3ccc4c(c3)CCC4=NO)c(-c3ccncc3)o2)cc1
Potency: inactive

Cn1c(-c2nonc2N)nc2cnccc21
Potency: inactive

CNC(=O)c1cccc(C#Cc2cncnc2Nc2ccc(OCc3cccc(F)c3)c(Cl)c2)c1
Potency: inactive

CCn1c(-c2nonc2N)nc2ccc(F)cc21
Potency: inactive

Cc1ccc(-c2cc3c(NC(=O)C4CC4)ncnc3o2)cc1
Potency: inactive

CCn1c(-c2nonc2N)nc2c(C#CC(C)(C)O)nc(CN3CCCC3)cc21
Potency: inactive

ON=C1CCc2cc(-c3nc(C4CCNCC4)[nH]c3-c3ccncc3)ccc21
Potency: inactive

O=C(Nc1n[nH]c2nc(-c3ccco3)c(Br)cc12)C1CC1
Potency: inactive

O=S(=O)(CCOCc1ccc(-c2ccc3ncnc(Nc4ccc(OCc5cccc(F)c5)c(Cl)c4)c3c2)o1)c1ccccc1
Potency: inactive

Cc1c2ccc(N(C)c3ccnc(Nc4cccc(S(N)(=O)=O)c4)n3)cc2nn1C
Potency: 18.3 µM (active)

N#Cc1c(NC(=O)c2ccc(F)cc2)sc2c1CCCC2
Potency: inactive

COc1ccc(Nc2ncc(-c3ccccc3)o2)cc1OC
Potency: inactive

CCn1c(-c2nonc2N)nc2c(N3CCCC3)nccc21
Potency: inactive

O=C1NC(=O)C(c2ccccc2Cl)=C1Nc1cccc(O)c1
Potency: inactive

COc1cc2ncn(-c3cc(OCCc4ccccc4)c(C(N)=O)s3)c2cc1OC
Potency: inactive

NC(=O)c1ccc2c(-c3ccnc(NCCCO)n3)c(-c3ccc(F)cc3)nn2c1
Potency: inactive

COc1ccccc1-c1cc(C=C2C(=O)Nc3ncc(Br)cc32)cc(Br)c1O
Potency: 8.19 µM (active)

Nc1nccc(-c2c(-c3ccc(F)cc3)nn3cc(C(F)(F)F)ccc23)n1
Potency: inactive

COc1ccc(-c2nn3ncccc3c2-c2ccnc(Nc3ccc4c(c3)OCCO4)n2)cc1
Potency: inactive

CS(=O)(=O)CCNCc1ccc(-c2ccc3ncnc(Nc4ccc(OCc5ccccc5)c(Cl)c4)c3c2)o1
Potency: inactive

CS(=O)(=O)CCNCc1coc(-c2ccc3ncnc(Nc4ccc(OCc5ccccc5)cc4)c3c2)c1
Potency: inactive

COc1cccc(-n2ncc3c(NN=Cc4cccc(F)c4)ncnc32)c1
Potency: inactive

c1ccc(-c2nc3n(c2-c2ccc4c(c2)OCO4)CCC3)nc1
Potency: inactive

CC(C)c1ccc2c(N=Nc3ccc(S(N)(=O)=O)cc3)c(O)[nH]c2c1
Potency: inactive

Nc1nonc1-c1nc2cnccc2n1C1CCCCC1
Potency: inactive

COc1cccc(-n2ncc3c(NN=Cc4ccc(S(C)(=O)=O)cc4)ncnc32)c1
Potency: inactive

COc1ccccc1Nc1ncc(-c2ccccc2)o1
Potency: inactive

COc1cc(C)c(N(C)C(=O)CN(C)C)cc1Nc1nc(Nc2cccc(F)c2C(N)=O)c2cc[nH]c2n1
Potency: inactive

Source: PubChem BioAssay AID652015 (National Center for Advancing Translational Sciences (NCATS), 2013)
